VACV Venus inh – qHTS for Stage-Specific Inhibitors of Vaccinia Orthopoxvirus: Venus Reporter Primary qHTS; Vaccinia virus Venus reporter expression, fluorescence; Potency, µM (top dose mostly 36.5 µM), for the others: at the highest dose activity change, negative = inhibition, usual class: inhibitors; 0.46% of 330,000 active; calls by dose curve; tested in A549 cells; note: potency is the fitted concentration of half-maximal effect; nearly all actives have a fitted effect of over 30% in size
LmPK inhibitor – qHTS Assay for Inhibitors of Leishmania Mexicana Pyruvate Kinase (LmPK); Q27686; purified LmPK, Kinase-Glo ATP luminescence, 1 h; Potency, µM (doses to about 57.5 µM), for the others: at the highest dose activity change, negative = inhibition, hits mostly inhibitors; 0.37% of 290,000 active; note: potency is the fitted concentration of half-maximal effect
Target sequence (Q27686 whole entry, looked up): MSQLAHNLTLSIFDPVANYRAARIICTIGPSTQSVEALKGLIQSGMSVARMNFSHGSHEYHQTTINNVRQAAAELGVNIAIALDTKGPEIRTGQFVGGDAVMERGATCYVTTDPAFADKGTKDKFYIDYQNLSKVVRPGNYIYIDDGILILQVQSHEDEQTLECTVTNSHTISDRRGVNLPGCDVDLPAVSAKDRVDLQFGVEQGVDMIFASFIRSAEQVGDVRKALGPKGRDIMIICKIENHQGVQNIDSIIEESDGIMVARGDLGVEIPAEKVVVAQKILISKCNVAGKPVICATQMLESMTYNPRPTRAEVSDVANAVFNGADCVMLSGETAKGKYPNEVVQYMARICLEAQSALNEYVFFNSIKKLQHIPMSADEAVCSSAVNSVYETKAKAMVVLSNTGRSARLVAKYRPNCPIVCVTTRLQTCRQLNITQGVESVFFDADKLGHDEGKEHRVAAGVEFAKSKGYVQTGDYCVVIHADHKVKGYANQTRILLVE
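Kinase-Glo luminescence read after 1 h RT reaction of 0.1 nM LmPK with 0.5 mM PEP and 0.1 mM ADP. Activity scaled between uninhibited and enzyme-free controls.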
Tb PYK inh – qHTS of Trypanosoma Brucei Inhibitors; 0.12% of 410,000 active; AID 624173, 2012; Potency, µM (series often up to 76.8 µM), inactives show top-dose activity, negative = inhibition, most hits filed as inhibitors; TbPYK enzyme, Kinase-Glo Plus ATP luminescence, 45 min; pyruvate kinase (Trypanosoma brucei), Q57TT1; note: potency is the fitted concentration of half-maximal effect; nearly all actives have a fitted effect of over 50% in size
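Luminescence from Kinase-Glo Plus, added after a 45-minute room-temperature reaction, served as the end-point read-out. The enzyme and substrate were preincubated with compound before ADP (130 uM final) initiated turnover. Concentration-effect curves came from normalized qHTS data.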
HCMV antiviral – qHTS Assay for inhibitors of the human cytomegalovirus (HCMV); HFF cells, HCMV-luciferase reporter, 72 h; stronger effect = lower value; activity change, negative = inhibition, % at 57.5 µM; 4.5% of 410,000 active; AID 1259415, 2018; in the data active = activity change below about -60%; inconclusive = no clear call, values can overlap the other calls; inactive = above about -39%
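Two compound doses tested in HFFs infected with HCMV-luciferase, MOI 1 PFU/cell, 72 h at 37C. Lysate luminescence read with OneGlo; data normalized against buffer-only and 10uM Salinomycin inhibitor controls.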
VACV mCherry inh – qHTS for Stage-Specific Inhibitors of Vaccinia Orthopoxvirus: mCherry Reporter Primary qHTS | Potency, µM (titrated, usually from 36.5 µM), without a hit: at the highest dose activity change, negative = inhibition, hits mostly inhibitors | Vaccinia virus mCherry reporter infection, fluorescence | 0.63% of 310,000 active | AID 720579, 2013; calls by dose curve; tested in A549 cells; note: potency is the fitted concentration of half-maximal effect; nearly all actives have a fitted effect of over 35% in size
* = called active by the depositor; i = inactive; ? = inconclusive; . = no result shown; ! = not confirmed by another sample; [ ] = another dose, or the depositor's remark. The list is not random: actives were taken first. Their share in the collection is about 5%. Unless noted, calls come from the whole dose curve; as a rule, active = well fitted curve in the direction sought with a large enough effect; inconclusive = small, poorly fitted or top-dose-only effect, or another doubt; inactive = no such curve, though single readings can be large; an effect the other way counts as inactive or inconclusive. % is set by controls: 0 for no effect and ±100 for the full control effect.

SMILES | VACV Venus inh | LmPK inhibitor | Tb PYK inh | HCMV antiviral | VACV mCherry inh
Cc1cc(C(C)(C)C)cc(C)c1COC(=O)C1CCC(=O)N1 (stereo not given) | -5% | 3% | -12% | 78 | .
CC(=O)N1c2ccccc2NC2=C(C(=O)CCC2)C1c1ccco1 (stereo not given) | 7% | 2% | -1% | -32 | 10%
CCOCN(C(=O)Cn1c(C)nc2ccccc21)c1c(C)cccc1CC | -7% | . | -12% | 9 | -13%
CCN(CC)CCNC(=O)c1cc2c(-c3cccc(OC)c3)nn(C)c2s1 | -17% | -9% | 3% | -78*! | -22%
O=C(Nn1c(Cc2ccccc2)nc2ccccc2c1=O)c1c(O)c2cccc3c2n(c1=O)CCC3 | . | -1% | -10% | -66* | .
CC(C)(C)C1CCC(OC(=O)C[N+]2(C)CCCC2)CC1 (stereo not given) | -10% | 9% | -1% | -28 | -12%
COc1ccccc1NC(=O)c1c([N+](=O)[O-])c(C(C)(C)C)nn1C | -3% | 9% | 3% | -68* | i
Cc1ccc(-c2noc(C3CCN(C(=O)Nc4ccc(C#N)cc4)CC3)n2)o1 | . | -1% | -1% | -84* | .
COc1ccc(-n2ncc3c2CC(C)(C)CC3NC(=O)c2cnc(C)cn2)cc1 (stereo not given) | . | 0% | -6% | -64* | .
Cc1cc(C)n2nc(CNS(=O)(=O)c3cccc(Cl)c3)nc2n1 | 1% | . | 1% | -21 | -9%
CC(C)CN(CC(C)C)S(=O)(=O)c1ccc(C(=O)Nc2sc3c(c2C(N)=O)CCN(C(C)C)C3)cc1 | ? | . | 2% | -82* | ?
CCOc1ccccc1N1CCN(c2ncnc3scc(-c4ccc(OC)cc4)c23)CC1 | -12% | 1% | 4% | -60* | ?
O=C(Nc1ccccc1Cl)C1CC(=O)N(Cc2ccco2)C1 (stereo not given) | . | . | 0% | 9 | .
COc1ccc(/C=C/c2cc(O)cc(O[C@@H]3O[C@H](CO)[C@@H](O)[C@H](O)[C@H]3O)c2)cc1O | . | . | . | 87 | .
O=C(/C=C/c1cccc([N+](=O)[O-])c1)NC(=S)Nc1cccc(NC(=O)c2ccccc2Cl)c1 | -22% | -3% | -5% | -74* | -23%
CCCCn1c(-c2ccc([N+](=O)[O-])cc2)n[nH]c1=S | -10% | ? | 1.1µM* | 62 | .
CCOc1ccc(/C=C2\SC(=S)N(CCCC(=O)NCCCN3CCOCC3)C2=O)cc1 | 15% | -1% | 1% | -95* | 0%
O=[N+]([O-])c1ccc2c([N+](=O)[O-])ccc3c2c1CC3 | -28% | . | -4% | ? | -20%
O=C(Oc1ccc[nH]c1=O)c1ccc(F)cc1 | -9% | . | 1% | -19 | i
O=C(NC1CCCC1)c1cccc(S(=O)(=O)N2CCOCC2)c1 | . | . | -5% | -103* | .
O=C(N[C@@H]1C/C=C\C[C@H](CC(=O)N(CCO)Cc2ccccc2)C(=O)N[C@@H](Cc2c[nH]c3ccccc23)COC1=O)OCC1c2ccccc2-c2ccccc21 | 0% | . | -4% | -21 | i
COc1ccccc1NC(=S)NC(=O)c1ccc(-c2ccc(Cl)cc2)o1 | -8% | 4% | 3% | -63* | ?
CCC(C)NC(=O)Cn1c(=O)n(Cc2ccc(C(=O)NCc3ccc(C)cc3)cc2)c(=O)c2ccccc21 (stereo not given) | -10% | . | 2% | -79* | -7%
Cc1c(C(=O)Nc2ccc(F)c(F)c2)oc2ccc(S(=O)(=O)N3CCC4(CC3)OCCO4)cc12 | ? | . | 1% | 1 | -24%
CCCCNC(=O)c1cc2c(=O)n(CC)c3ccccc3c2s1 | -2% | 7% | -12% | 1 | i
SMILES | VACV Venus inh | LmPK inhibitor | Tb PYK inh | HCMV antiviral | VACV mCherry inh
c1ccc2c(c1)nnn1c3ccccc3nc21 | . | 10µM* | . | . | .
CCCCn1nnnc1C1(C)CCC(=O)N1CC(F)(F)F (stereo not given) | 2% | . | 9% | 4 | -8%
Cn1c(=O)oc2cc(S(=O)(=O)N3CCCC(C(=O)N4CCN(c5ccc(F)cc5)CC4)C3)ccc21 (stereo not given) | -18% | . | -3% | 5 | -16%
CCC1CSC(Nc2ccc(C(=O)/C=C/c3ccc(OC)c(OC)c3)cc2)=N1 (stereo not given) | ? | 1% | 0% | -101* | 11µM*
Cc1ccc(-n2nc(CO)c(C(=O)NCC(c3ccccc3)c3ccccc3)n2)cc1 | -11% | . | 0% | 39 | -13%
COc1ccc(-n2c(CCc3ccccc3)n[nH]c2=S)cc1 | -13% | -8% | ? | -18 | i
COc1ccc(-c2[nH]c(-c3cc(OC)c4c(c3)OCO4)nc2-c2ccccc2)cc1 | ? | 0% | 1% | -71* | ?
Cc1cccc(N2C(=O)C(Oc3ccc(Cl)cc3Cl)C2C(=O)O)c1C (stereo not given) | -6% | -10% | -4% | -10 | -13%
CCn1c2ccccc2c2nnc(SC3CCOC3=O)nc21 (stereo not given) | -4% | . | . | . | -16%
CC(C(=O)O)N1C(=O)c2ccccc2C1=O (stereo not given) | . | 8% | -4% | -99* | .
N/C(=N\OC(=O)c1cccc(Cn2cc(C(F)(F)F)ccc2=O)c1)c1ccc(Cl)cc1 | 1%[7.34 µM] | 7% | 2% | -64* | i[7.34 µM]
CC(=O)Nc1ccc(Oc2ccc([N+](=O)[O-])cc2Cl)cc1 | -4% | 1% | 1% | -16 | -8%
CCNc1nc(CN2CCCCC2)nc2scc(-c3ccccc3)c12 | -18% | 3% | -6% | -95* | -21%
CCN(c1cccc(C)c1)S(=O)(=O)c1nnc(NC(=O)c2ccco2)s1 | -29% | -4% | -26% | -18 | -21%
COc1ccc2c(c1)-c1nc(/N=C/c3ccc(O)c(OC)c3)sc1CC2 | -21% | 0% | -22% | . | -29%
COc1ccc(CCN2C(=O)CC(NC34CC5CC(CC(C5)C3)C4)C2=O)cc1OC (stereo not given) | -14% | 1% | 0% | -28 | -13%
CN(C)c1ncnc2c1ncn2C1OC(CO)C(O)C1O (stereo not given) | 10µM* | -1% | 3% | 2 | 13µM*
O=C(c1ccc(Br)cc1)N(C1=NCCCCS1)c1ccccc1 | -1% | 2% | 6% | -63* | .
COc1ccc(CCCNC(=O)C2Cc3c(-c4cccc(NC(C)=O)c4)ccnc3O2)cc1 (stereo not given) | -26% | . | -8% | -61* | -26%
CCOc1ccc(NS(=O)(=O)c2cnc(Cl)c(Cl)c2)cc1 | 13µM* | -1% | 2% | -33 | ?
Cc1cccc(NC(=O)CSc2nc3nc4c(cc3c(=O)n2-c2ccccc2)CCCC4)c1 | -12% | -5% | -3% | -33 | 10%

High-throughput results: PubChem BioAssay, National Center for Advancing Translational Sciences (NCATS)
